# According to PubChem BioAssay (Tox21):
# A number with no mark means an inactive call. Calls come from the whole dose curve; as a rule, active = well fitted inhibition curve with a large enough effect in the repeat runs (not every such curve was filed as active); inconclusive = weak or mixed curves; inactive = flat fitted curve, though single readings scatter.
# Target: Thyrotropin-releasing hormone receptor (Homo sapiens) (UniProt P34981)
# Assay: qHTS assay to identify small molecule antagonists of the thyrotropin-releasing hormone receptor (TRHR) signaling pathway (AID 1346877)
# Details: TRHR-HEK293, TRH-induced calcium fluorescence, antagonist mode; series mostly up to 51.3 µM; activity, negative = inhibition: at the top concentration
# Source text: National Center for Advancing Translational Sciences [NCATS]
# NIH Chemical Genomics Center [NCGC]
# U.S. Environmental Protection Agency [EPA]
# National Institutes of Environmental Health Sciences [NIEHS]
# National Toxicology Program [NTP]
# U.S. Food and Drug Administration [FDA]
# Thyrotropin-releasing hormone (TRH) receptor (TRHR) is a G-protein-coupled receptor which binds the tripeptide thyrotropin releasing hormone. TRHR is found in the brain and, when bound by TRH, acts (through phospholipase C) to increase intracellular inositol trisphosphate. It plays a crucial role in the anterior pituitary where it controls the synthesis and secretion of thyroid stimulating hormone and prolactin. The TRHR-Hek293 assay is a cell-based assay, and it has the potential to screen G protein-coupled receptors. A compound/drug can either activate (agonist) or suppress (antagonist) GPCRs that can be monitored by levels of intracellular calcium. In this assay, the Tox21 10K compound library was screened to identify potential TRHR antagonists.
# Tox21 Assay Protocol Summary:
# The TRHR-Hek293 cells were dispensed at 1500cells/4uL/well in 1536-well black-clear bottom plates using a Multidrop dispenser. After the assay plates were incubated at a 37 C/5% CO2 incubator for 18 hours, 4 uL of Dye-Loading Solution was added to each well. The plates were incubated at 37 C for 2 hours. For agonist mode, 23 nL of compounds dissolved in DMSO, positive controls or DMSO only was transferred to the assay plate by a pin tool. The fluorescence intensity in the plates was measured using FDSS 7000EX kinetic plate reader for 3 min at 1 sec intervals. For antagonist mode, 23 nL of compounds dissolved in DMSO, positive controls or DMSO only was transferred to the assay plate by a pin tool. After 5 min incubation at room temperature, 1 uL of TRH was added on the top of the cell/compound mixtures to achieve a final agonist concentration of 1 nM. The fluorescence intensity in the plates was measured using FDSS 7000EX kinetic plate reader for 3 min at 1 sec intervals. Each test compound was measured at 15 concentrations and in triplicates.
# % is set by controls: 0 for no effect and ±100 for the full control effect.
# Chain of Thyrotropin-releasing hormone receptor (Homo sapiens) (P34981 whole entry, looked up): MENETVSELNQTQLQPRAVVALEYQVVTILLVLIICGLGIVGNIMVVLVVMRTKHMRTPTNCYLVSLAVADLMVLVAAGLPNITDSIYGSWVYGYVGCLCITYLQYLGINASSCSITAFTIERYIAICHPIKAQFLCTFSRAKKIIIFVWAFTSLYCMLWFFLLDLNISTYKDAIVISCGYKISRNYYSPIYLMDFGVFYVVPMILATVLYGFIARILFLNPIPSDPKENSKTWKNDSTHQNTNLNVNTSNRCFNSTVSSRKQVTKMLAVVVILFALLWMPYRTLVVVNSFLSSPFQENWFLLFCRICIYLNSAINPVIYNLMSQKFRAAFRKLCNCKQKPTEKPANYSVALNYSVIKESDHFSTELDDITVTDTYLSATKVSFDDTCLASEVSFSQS
row,SMILES,"activity, negative = inhibition"
1,CC(=O)O[C@@H]1C(=O)O[C@@H]2[C@H]1OC(=O)[C@@H]2OC(C)=O,-1.15% [at 23.6 µM]
2,O=C1c2cccc(O)c2C(=O)c2c(O)cc(CO)cc21,-4.63%
3,O=C(NN1CCCC1)NS(=O)(=O)c1ccc(Cl)cc1,-0.966% [at 23.6 µM]
4,Cc1cc(NC(=O)C(=O)O)cc(C)c1Oc1ccc(O)c2c1CCC2,-2.59%
5,CCC(C)N(C)C(=O)c1cc2ccccc2c(-c2ccccc2Cl)n1 (stereo not given),-13% [at 23.6 µM]
6,CN1CCN(C2=Nc3ccccc3Sc3ccc(Cl)cc32)CC1,0.702% [at 23.6 µM]
7,N#CCc1cccc(C(F)(F)F)c1,-4.9%
8,CC(C)(C)c1ccc(S)cc1,2.99%
9,CC(=O)SCc1ccco1,0.741%
10,O=C(O)C(c1ccc(Cl)cc1)c1ccc(Cl)cc1,-0.0809%
11,CC(C)NCC(O)COc1ccc(CC(N)=O)cc1 (stereo not given),0%
12,O=C(O)Cn1c(C(=O)Nc2nc(-c3ccccc3Cl)cs2)cc2ccccc21,0.0633% [at 23.6 µM]
13,CNS(=O)(=O)Cc1ccc2[nH]cc(CCN(C)C)c2c1,0.192% [at 23.6 µM]
14,FC(F)(F)C(F)(F)C(F)(F)C(F)(F)C(F)(F)C(F)(F)CCI,2.16% [at 23.6 µM]
15,CC(=O)/C=C/C1C(C)=CCCC1(C)C (stereo not given),3.97%
16,C=C(C)C(=O)OC(C)C,2.01%
17,O=CNc1ccccc1,0.601%
18,O=C1Nc2cc(Cl)ccc2Oc2ccccc21,-3.18% [at 23.6 µM]
19,Cc1cccc(C(C)(C)C)c1O,-0.03%
20,C=CC(=O)OCC(C)OCC(C)OCC(C)OC(=O)C=C (stereo not given),-10.9%

row,SMILES,"activity, negative = inhibition"
1,CCN(CC)CCOC(=O)C1(c2ccccc2)CCCC1,-2.08% [at 23.6 µM]
2,COc1cc(C(C)(C)C)c(O)c(C(C)(C)C)c1,0.2%
3,CCN(CC)CCOc1ccc2c(c1)C(=O)c1cc(OCCN(CC)CC)ccc1-2,-5.74% [at 23.6 µM]
4,CCCCCCc1ccc(N)cc1,-1.56%
5,CC1(C)[C@H]2CC[C@]1(C)[C@H](O)C2,23%
6,CC(C)CCCCCCOC(=O)c1ccc(C(=O)OCCCCCCC(C)C)c(C(=O)OCCCCCCC(C)C)c1,-0.604%
7,C#CCOC(=O)[C@@H](C)Oc1ccc(Oc2ncc(Cl)cc2F)cc1,-5.53%
8,N#Cc1c(F)cccc1F,0.444%
9,Nc1ccc(C(=O)N2CC3CC(CN(Cc4ccccc4)C3)C2)cc1,-5.06% [at 23.6 µM]
10,CCCCOC(=O)/C=C\C(=O)OCCCC,-1.4%
11,CC(=O)N(CC(=O)N(C)C)c1ccccc1,-0.655% [at 23.6 µM]
12,COC(Cc1ccccc1)OC,-3.68%
13,O=C=NC1CCC(CC2CCC(N=C=O)CC2)CC1 (stereo not given),-4.54%
14,Cc1occc1S,4.27%
15,CC[C@@H]1C[C@H](N(Cc2cc(C(F)(F)F)cc(C(F)(F)F)c2)C(C)=O)c2cc(C(F)(F)F)ccc2N1C(=O)OC(C)C,-0.0557%
16,CC(=O)c1ccc2c(c1)[C@H](NC(=O)c1ccc(F)cc1)[C@@H](O)C(C)(C)O2,-5.26%
17,CCOC(=O)C1=C(C)NC(C)=C(C(=O)OC)C1c1cccc([N+](=O)[O-])c1 (stereo not given),2.18% [at 23.6 µM]
18,O=C(O)Cc1sc(-c2ccccc2)nc1-c1ccc(Cl)cc1,0.235% [at 23.6 µM]
19,O=S1(=O)N=C(O)c2ccccc21,-2.09% [at 23.6 µM]
20,NCc1ccccc1,-3.09%
